Assay results as given in ChEMBL document CHEMBL3433997, “St. Jude Leishmania screening dataset” (2016).

What was measured:
Assay type in all cases: functional
[1] = target: Solute carrier family 2, facilitated glucose transporter member 1 (Homo sapiens) (UniProt P11166); assay: ST_JUDE_LEISH: Cytotoxicity at 2uM final concentration against transgenic Leishmania Mexicana promastigotes LmGLUT1 that are glucose transport deficient and complemented with the human glucose transporter GLUT1. Activity is measured by DNA content using SYBR green in vitro
Sequence of Solute carrier family 2, facilitated glucose transporter member 1 (Homo sapiens) (P11166 whole entry): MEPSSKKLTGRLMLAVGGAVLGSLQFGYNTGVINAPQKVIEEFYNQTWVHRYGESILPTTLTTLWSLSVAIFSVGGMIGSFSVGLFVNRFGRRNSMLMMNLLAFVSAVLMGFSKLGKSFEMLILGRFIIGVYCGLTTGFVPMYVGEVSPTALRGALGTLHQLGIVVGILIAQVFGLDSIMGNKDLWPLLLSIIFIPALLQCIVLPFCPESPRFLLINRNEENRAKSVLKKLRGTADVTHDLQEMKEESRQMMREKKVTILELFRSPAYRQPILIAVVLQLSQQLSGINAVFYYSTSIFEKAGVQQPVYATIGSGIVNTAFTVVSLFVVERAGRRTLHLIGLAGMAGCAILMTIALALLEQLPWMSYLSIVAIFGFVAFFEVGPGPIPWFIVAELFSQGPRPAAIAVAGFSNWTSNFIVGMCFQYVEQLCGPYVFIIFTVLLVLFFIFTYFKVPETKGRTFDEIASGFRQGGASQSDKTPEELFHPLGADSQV

[2] = target: Hexose transporter 1 (Plasmodium falciparum) (UniProt O97467); assay: ST_JUDE_LEISH: Cytotoxicity at 2uM final concentration against transgenic Leishmania Mexicana promastigotes LmPfHT that are glucose transport deficient and complemented with the Plasmodium falciparum hexose transporter. Activity is measured by DNA content using SYBR green in vitro
[3] = target: Glucose transporter (Leishmania mexicana) (UniProt O61059); assay: ST_JUDE_LEISH: Cytotoxicity at 2uM final concentration against transgenic Leishmania Mexicana promastigotes LmGT2 that are glucose transport deficient and complemented with the L. Mexicana glucose transporter 2. Activity is measured by DNA content using SYBR green in vitro

**Q.** How did the inhibition [1] turn out when `CCN(CC)CCNC(=O)c1ccc(NC(=O)c2cc3c(C)nn(-c4ccc(Cl)cc4)c3s2)cc1` was run?
**A.** Its inhibition is 2.43%.

**Q.** And the inhibition [2]?
**A.** The inhibition was 2.37%.

**Q.** What about the inhibition [3] of the same compound?
**A.** The inhibition was 1.83%.

**Q.** For `Fc1cccc(Nc2nc(NCc3ccc4ccsc4c3)nc(Nc3cccc(F)c3)n2)c1`, which inhibition [1] is on record?
**A.** The inhibition was 19.2%.

**Q.** What about the inhibition [2] of the same compound?
**A.** The inhibition was 18%.

**Q.** And the inhibition [3]?
**A.** The inhibition was 10.6%.

**Q.** How did the inhibition [1] turn out when `CC(C)COc1ccc(Cl)cc1Cc1ccc(-c2nc3cnc4ccccc4c3[nH]2)o1` was run?
**A.** Its inhibition is 3.89%.

**Q.** What about the inhibition [2] of the same compound?
**A.** Its inhibition is 2.77%.

**Q.** What about the inhibition [3] of the same compound?
**A.** Its inhibition is 2%.

**Q.** For `COc1ccccc1-c1[nH]c2ccccc2c1CN1CCC(c2c(C)cccc2C)CC1`, which inhibition [1] is on record?
**A.** Its inhibition is 16.3%.

**Q.** What about the inhibition [2] of the same compound?
**A.** Its inhibition is 16.1%.

**Q.** And the inhibition [3]?
**A.** Its inhibition is 11%.

**Q.** For `Cc1nc(N)nc(N)c1C#CC1CCCC1`, which inhibition [1] is on record?
**A.** Its inhibition is 5.81%.

**Q.** What about the inhibition [2] of the same compound?
**A.** The inhibition was 6.82%.

**Q.** And the inhibition [3]?
**A.** Its inhibition is 2.76%.

**Q.** How did the inhibition [1] turn out when `O=S(=O)(NCCN1CCCC1)c1ccc(-c2ccc(CNCc3ccc(F)cc3)cc2)cc1` was run?
**A.** The inhibition was 7.2%.

**Q.** And the inhibition [2]?
**A.** Its inhibition is 6.71%.

**Q.** What about the inhibition [3] of the same compound?
**A.** Its inhibition is 4.15%.

**Q.** What does the source list for `O=C(/C=C/c1ccc(Cl)c(Cl)c1)NC1CCC(CN2CCC(Cc3cc4ccccc4[nH]3)CC2)CC1` (stereo unspecified)?
**A.** inhibition [1]: 4.78%; inhibition [2]: 1.97%; inhibition [3]: 3.2%

**Q.** For `Cc1cccc2nc(-c3cccc(-c4cccc(CN5CCN(c6ccncc6)CC5)c4)c3)[nH]c12`, which inhibition [1] is on record?
**A.** The inhibition was 1.34%.

**Q.** And the inhibition [2]?
**A.** The inhibition was 0.76%.

**Q.** And the inhibition [3]?
**A.** The inhibition was 0.37%.

**Q.** Which results are given for `c1cncc(-c2cccc(CNc3nccc(Nc4ccc(OCCN5CCOCC5)cc4)n3)c2)c1`?
**A.** inhibition [1]: 0.48%; inhibition [2]: 1%; inhibition [3]: 0.07%

**Q.** Which inhibition [1] does the source give for `Cc1nc(C)c(-c2ccc(C(F)(F)F)cc2)c(O)c1Br` here?
**A.** The inhibition was 2.72%.

**Q.** And the inhibition [2]?
**A.** Its inhibition is 1.79%.

**Q.** And the inhibition [3]?
**A.** The inhibition was 0.77%.

**Q.** How did the inhibition [1] turn out when `O=C(NC1CCCCC1)N(Cc1ccccc1-c1ccc(CNCCc2ccccc2)cc1)C1CCN(Cc2ccccc2)CC1` was run?
**A.** The inhibition was 4.39%.

**Q.** What about the inhibition [2] of the same compound?
**A.** The inhibition was 3.18%.

**Q.** And the inhibition [3]?
**A.** The inhibition was -0.58%.

**Q.** How did the inhibition [1] turn out when `COc1ccc(C2CC(=O)C3=C(C2)NC(C)=C(C(=O)OC(C)C)C3c2ccccc2F)cc1OC` (stereo unspecified) was run?
**A.** Its inhibition is 13.6%.

**Q.** And the inhibition [2]?
**A.** Its inhibition is 2.16%.

**Q.** And the inhibition [3]?
**A.** The inhibition was 1.65%.
